Only some compounds are listed: those with a hit (about 1.5% of all), similar ones and a draw of the others.
RAD54 inh = RAD54 (human) branch migration inhibition; Q92698; RAD54 Holliday junction branch migration, FAM/BHQ fluorescence; inhibition, % at 10.4 µM; 360,000 tested, 0.14% active; AID 602329;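 active = mean normalized replicate activity at least 40 and at least half of replicates scoring 40 or more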;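 note: 0% = median of neutral control wells and 100% = median of positive control wells; inhibitors cause a drop in the FAM fluorescence signal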
Target sequence (Q92698 whole entry, looked up): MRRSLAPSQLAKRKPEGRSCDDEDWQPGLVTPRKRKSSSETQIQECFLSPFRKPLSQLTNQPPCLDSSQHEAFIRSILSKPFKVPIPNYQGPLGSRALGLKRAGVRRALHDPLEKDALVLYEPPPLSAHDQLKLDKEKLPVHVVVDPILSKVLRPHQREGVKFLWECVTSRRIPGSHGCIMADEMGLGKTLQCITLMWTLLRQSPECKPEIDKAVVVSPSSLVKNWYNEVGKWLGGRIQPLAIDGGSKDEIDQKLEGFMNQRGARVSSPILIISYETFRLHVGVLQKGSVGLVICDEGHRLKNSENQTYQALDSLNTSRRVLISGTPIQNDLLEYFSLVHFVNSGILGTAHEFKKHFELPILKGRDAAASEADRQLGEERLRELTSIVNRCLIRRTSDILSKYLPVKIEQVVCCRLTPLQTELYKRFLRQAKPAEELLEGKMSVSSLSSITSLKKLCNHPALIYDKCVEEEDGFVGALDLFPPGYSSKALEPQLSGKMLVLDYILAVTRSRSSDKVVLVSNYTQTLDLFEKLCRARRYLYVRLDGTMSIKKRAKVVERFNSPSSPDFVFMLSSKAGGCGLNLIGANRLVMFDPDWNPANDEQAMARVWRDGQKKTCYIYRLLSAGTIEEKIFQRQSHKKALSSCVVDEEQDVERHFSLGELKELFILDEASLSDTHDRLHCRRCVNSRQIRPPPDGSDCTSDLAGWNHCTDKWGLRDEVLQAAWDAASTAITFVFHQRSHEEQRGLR
RAD52 inh = RAD52 (human) annealing inhibition. P43351. recombinant RAD52 DNA annealing, FRET fluorescence. inhibition, % at 18.7 µM. 360,000 tested, 0.46% active. AID 651710;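 active = every replicate showing at least 50% inhibition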
DNA FID counter = counter-screen for HCV NS3 helicase inhibitors: DNA intercalator displacement; inhibition, % at 7.9 µM; AID 1845; DNA fluorescent intercalator displacement, fluorescence; 290,000 tested, 0.17% active; in the data active = inhibition above about 37%;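 note: 0% = vehicle and 100% = reference compound; higher means more ethidium bromide displaced from hairpin DNA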
miR-122 sensor = inhibitors of miR-122 in Huh7 cells | 340,000 tested, 0.3% active | activation (reporter increase), % at 12.5 µM | Huh7 miR-122 Renilla luciferase sensor, 48 h; neutral wells = 0, positive control = 100;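 active = mean replicate activation score at least 90 and every replicate individually at or above 90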;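 note: higher luciferase means less miR-122 activity so hits act as miR-122 inhibitors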
Glyco luc inh = N-linked glycosylation inhibition; 360,000 tested, 0.23% active; D54 ERlucT glycosylation luciferase reporter, 24 h; percent of 100 nM tunicamycin response; AID 588692; reporter increase, % at 12.5 µM;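 active = mean luciferase reporter signal, scaled so untreated is 0 and the glycosylation-blocking control 100, at or above a set limit in every replicate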;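 note: luciferase carries N-glycosylation sites so blocking glycosylation raises the light; 0% = median of neutral control wells and 100% = median of 100 nM tunicamycin wells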
NRP1-CendR mod = NRP-1/CendR interaction modulation. O14786. FAM-RPARPAR peptide binding to NRP-1, fluorescence polarization. inhibition, % at 25 µM. 360,000 tested, 0.85% active;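 active = inhibition or corrected inhibition above about 18%, plus a signal ratio from 0.5 to 1.5, limit read from the data, passing the limit was not always enough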
The depositor's hits bear a star; ? = inconclusive; · = no result given; [ ] = another dose, or the depositor's remark.

SMILES	RAD54 inh	RAD52 inh	DNA FID counter	miR-122 sensor	Glyco luc inh	NRP1-CendR mod
Cc1noc(C)c1S(=O)(=O)N(C)C[C@@H]1Oc2ccc(NS(=O)(=O)c3cccs3)cc2CC(=O)N([C@H](C)CO)C[C@H]1C	2.9	12.2	·	3.9[16.7 µM]	·	·
O=C(Nc1sc2c(c1C(=O)O)CCC2)c1cccs1	·	·	-4.5	201.9*	-1.7	-6.8
COC(=O)c1ccccc1NC(=O)CSc1nc(C)cc(C)n1	5.1	-25.0	-12.1	5.4	-0.8	44.6*
COCCCN1C(=O)C(=O)/C(=C(/O)c2ccc(OCC(C)C)cc2)C1c1cccnc1 (configuration not stated)	·	·	-8.0	-1.3	0.3	-3.3
O=C(CSc1ccccn1)N/N=C/C=C/c1ccccc1	·	-24.7	-7.4	·	-1.5	22.2*
COC(=O)c1ccccc1NC(=O)Cn1cnc2c(cnn2-c2ccc(C)c(C)c2)c1=O	·	·	0.0	·	·	·
COC(=O)c1cc2ccccc2c([N+](=O)[O-])c1O	-2.2	-14.2	·	4.3	2.0	22.7*
C[C@H]1CN([C@@H](C)CO)C(=O)Cc2cc(NC(=O)C3CCCCC3)ccc2O[C@@H]1CN(C)Cc1ccc(C(F)(F)F)cc1	3.1	4.9	·	0.2[16.7 µM]	·	·
COc1ccc(-c2cc3c(=O)n(CC(=O)NCCCN4CCC(N5CCCCC5)CC4)nc(C)n3n2)cc1	13.8	3.8	41.6*	-5.0	-3.6	10.2
Cn1c(SCC(=O)c2ccc(F)cc2)ncc(C(=O)Nc2ccccc2)c1=O	8.9	-2.2	·	4.3	36.1*	27.2*
Clc1ccc(-c2csc(N3CCCCCC3)n2)cc1	3.0	-4.6	-5.0	3.2	-3.7	9.8
COC1=C(Br)C(=O)c2ncccc2C1=O	·	-4.6	·	·	-10.9	36.5*
Cc1[nH]c2ccccc2c1/C=N/NC(=O)c1cc(-c2ccncc2)nc2ccccc12	-2.3	-5.8	-5.0	·	37.3*	6.9
c1ccc(CCn2nnnc2CN2CCCc3ccccc32)cc1	-27.2	·	-16.8	2.7	0.7	2.7
CCN1/C(=C/C(C)=C/c2sc3ccccc3[n+]2CC)Sc2ccccc21	71.7*	-295.3	-35.5	-27.5	-16.6	-264.4
Cc1cc(C(=O)Nc2cccc3c2O[C@H](CN(C)Cc2ccc(Cl)c(Cl)c2)[C@@H](C)CN([C@H](C)CO)C3=O)n(C)n1	-1.8	3.2	·	34.3[16.7 µM]	·	·
Cc1ccc2c(c1)C(=O)N1[C@H]3c4cc(Br)ccc4OC[C@@H]3[C@H](c3ccccc3)[C@]1(C)C(=O)N2	-11.8	-34.0	·	-6.5	26.7*	0.6
CCCC(=O)Nc1ccc2c(c1)C(=O)N(C)C[C@H](OC)[C@H](C)CN(CCC(F)(F)F)[C@@H](C)CO2	-5.3	1.2	·	·	·	·
Cc1ccccc1S(=O)(=O)Cc1ccc(C(=O)NCc2cccnc2)o1	5.4	·	-6.6	-3.5	-0.8	49.0*
COc1cc(CN2CC3(CCN(S(=O)(=O)c4cccc(F)c4)CC3)c3c([nH]c4cc(OC)ccc34)[C@@H]2CO)cc(OC)c1	·	-26.5	·	·	·	·
Cc1nc2c3cc(F)ccc3n(CCN3CCCCC3)c2s1	41.4	28.7	13.2	18.5	31.9*	7.9
Cc1cc(-c2ccccc2)[nH]c(=O)c1C#N	·	-5.6	-0.9	·	1.9	2.6
Cc1ccc(S(=O)(=O)c2cc3c(=O)n4ccccc4nc3n(CCc3ccccc3)c2=N)cc1	-8.5	-32.8	6.5	-2.2	69.4*	2.7
Cc1ccc2oc(=O)n(CCOc3ccccc3C)c2c1	4.0	-12.5	-7.0	-4.3	-5.5	38.0*
CCCCn1c(CCCNC(=O)c2ccco2)nc2ccccc21	4.1	-8.1	-15.8	·	0.5	22.2*
SMILES	RAD54 inh	RAD52 inh	DNA FID counter	miR-122 sensor	Glyco luc inh	NRP1-CendR mod
CO[C@H]1CN(C)C(=O)c2ccc(NC(=O)CC(F)(F)F)cc2OC[C@@H](C)N(C(C)=O)C[C@@H]1C	·	-54.7	·	·	·	·
COc1ccccc1NC(=S)N(CCN1CCOCC1)Cc1ccccc1F	-0.1	-10.8	-6.8	-1.5	1.5	5.5
O=[N+]([O-])c1ccc(Nc2nc(NC3CCCCC3)nc(N3CCCC3)n2)cc1	·	-4.0	-3.0	·	-7.1	39.2*
COc1cccc(NC(C(=O)Nc2cccc(C(C)=O)c2)c2ccccc2)c1 (configuration not stated)	-8.2	·	-16.1	47.7	-2.7	-2.0
OC[C@H]1Nc2ccc(C#Cc3ccccc3)cc2[C@@H]2[C@H]1CCN2Cc1nccs1	-4.0	·	·	-3.8[16.7 µM]	·	·
C[C@@H]1CN([C@@H](C)CO)C(=O)Cc2cc(NC(=O)CCN3CCOCC3)ccc2O[C@@H]1CN(C)C(=O)Nc1ccc(C(F)(F)F)cc1	1.7	6.5	·	3.1[16.7 µM]	·	·
Cc1ccc(Nc2nc3c([nH]2)c(=O)n(C)c(=O)n3C)cc1	2.2	·	-0.4	3.2	-3.7	-3.2
Cn1c(=O)n(C)c2cc(NC(=O)CCl)ccc21	·	·	0.6	4.7	82.3*	14.7
CC1CN(C(=O)c2cc(-c3ccncc3)nc3ccccc23)CC(C)O1 (configuration not stated)	3.5	-13.0	·	2.6	45.0*	-2.3
O=C(COc1ccc2ccc(=O)oc2c1)Nc1ccc(CCO)cc1	0.1	-16.5	-22.8	2.3	1.1	14.7
CC(C)NC(=O)N(C)C[C@@H]1OCCCC[C@H](C)Oc2ccc(NS(=O)(=O)c3ccc(Cl)cc3)cc2C(=O)N([C@H](C)CO)C[C@H]1C	-3.6	28.0	·	6.3[16.7 µM]	·	·
CC(=O)N1CCCc2cc(S(=O)(=O)Nc3ccc4c(c3)OCO4)ccc21	5.8	·	·	268.0*	1.0	-4.7
Cc1ccc(-c2ccc([C@@H]3[C@H](CO)N4CCCCN(S(=O)(=O)c5cccc(C)c5)C[C@@H]34)cc2)cc1	0.3	68.9*	·	3.1[16.7 µM]	·	·
C[C@H]1CCCCO[C@H](CN(C)S(C)(=O)=O)[C@@H](C)CN([C@@H](C)CO)C(=O)c2cc(NS(=O)(=O)c3cn(C)cn3)ccc2O1	-11.2	-1.3	·	4.7[16.7 µM]	·	·
CCCCCCCC[n+]1cccc2c3ccccc3ccc21	·	39.0	13.4	·	?	12.9
Cc1cc(C(=O)Nc2cccc3c2O[C@H](CN(C)C(=O)NC(C)C)[C@@H](C)CN([C@H](C)CO)C3=O)n(C)n1	-0.3	-0.5	·	0.1[16.7 µM]	·	·
CCC(=O)N(C)C[C@H]1Oc2cc(-c3ccccc3)ccc2S(=O)(=O)N([C@@H](C)CO)C[C@@H]1C	7.3	13.7	·	-0.1[16.7 µM]	·	·
COc1cccc(S(=O)(=O)Nc2ccc3c(c2)[C@H]2C[C@@H](CC(=O)NCCc4ccccc4)O[C@H](CO)[C@H]2O3)c1	1.1	26.7	·	15.4[16.7 µM]	·	·
COc1cc(NC(C)CCCNC(C)C)c2ncccc2c1OC (configuration not stated)	-13.4	-37.4	·	3.3	5.2	24.0*
COc1ccc(/C=N/Nc2nc(C)c([N+](=O)[O-])c(N(C)c3ccccc3)n2)cc1OC	·	·	-7.6	3.0	-0.6	28.3*
C#CCOCCOCCOCCNc1nc(N2CCN(C(=O)[C@H](CCCCN)n3cc([C@@H](N)C(C)CC)nn3)CC2)nc(N2CCN(C(=O)[C@H](CCCCN)n3cc([C@@H](N)CO)nn3)CC2)n1 (some centres not stated)	·	·	66.2*	·	·	·
COC(=O)C[C@H]1c2cc(F)ccc2S(=O)(=O)N1C(C)C	-1.7	-11.3	·	0.5	2.0	25.6*

Screening results from PubChem BioAssay.
